This is an account of results in PubChem BioAssay (NCATS).

Values joined by “and” are separate entries in the source; they are usually repeats but may differ in a detail not shown here. Identical values can stand only once. Inconclusive results are not listed. Active and inactive are the calls of the source. Unless noted, calls come from the whole dose curve; as a rule, active = well fitted curve in either direction with a large enough effect (not every such curve was filed as active); inconclusive = small, poorly fitted or top-dose-only effect, or another doubt; inactive = flat fitted curve, though single readings scatter.

A short description of experiment [1]: AP1 Signaling Pathway (AID 357).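 Note: ME-180 reporter cells stimulated with EGF at its EC50 level; % is set by controls: 0 for no effect and ±100 for the full control effect.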 Particulars: ME-180 AP-1-bla reporter, EGF-induced, beta-lactamase ratio, 5 h. A digest of the protocol: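 In this screen, ME-180 cells in Opti-MEM with 0.5% dialyzed FBS received EC50 EGF and compound titrations for 5 h. AP-1 reporter beta-lactamase was detected via CCF4 ratio, giving AC50 for positive and negative modulators.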

Experiment [2] addresses Cytochrome P450 1A2 (Homo sapiens) (UniProt P05177). Put plainly: p450-cyp1a2 (AID 410; calls by dose curve; note: potency is the fitted concentration of half-maximal effect;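 for activity change, negative = inhibition: -100% = full effect of reference inhibitor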). A digest of the protocol: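 Human CYP1A2 (20nM) demethylated Luciferin-ME at its Km (100uM) in 100mM KPO4. After 10 min compound preincubation, NADPH regeneration ran the reaction 60 min at room temperature. Luciferin was read by luminescence, normalized to 57 uM furafylline.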
The nature of experiment [3]: NFAT Signaling Pathway (AID 444).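 Note: carbachol stimulus at about its EC50 of 1 µM final; % is set by controls: 0 for no effect and ±100 for the full control effect.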 Particulars: Jurkat NFAT-bla M1, carbachol, beta-lactamase ratio, 5 h. A digest of the protocol: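 Jurkat cells with NFAT-driven β-lactamase reporter and co-expressed M1 receptor, stimulated with carbachol (final 1 uM, ~EC50), compound titration, 5 h at 37 °C. CCF4 loaded 1 h at RT; 460/530 nm ratio gave %activity and AC50.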
A short description of experiment [4]: Stat Signaling Pathway (AID 446).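 Note: ME-180 cervical cancer cells given 40 pM IL-6 alongside compound; SIE-controlled beta-lactamase reporter measured as 460/530 nm FRET emission ratio; % is set by controls: 0 for no effect and ±100 for the full control effect.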 Particulars: ME-180 SIE beta-lactamase reporter, IL-6 stimulated, 5 h. A digest of the protocol: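 Reporter line: ME-180 cervical carcinoma, SIE-beta-lactamase. Treatment: compound with 40 pM IL-6, 5 hrs, 37 C, in low-serum OPTI-MEM with 10 mM HEPES pH 7.3. Detection: 460/530 nm fluorescence.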
The target of experiment [5] is Mitogen-activated protein kinase 10 (Mus musculus) (UniProt Q61831). The experiment is described as follows: JNK3 AlphaScreen Assay (AID 530).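 Note: kinase came from lysate of stimulated human HepG2 cells; signal reports phosphorylation of biotinylated GST-cJun 1-79 at Ser73 with 10 µM ATP; % is set by controls: 0 for no effect and ±100 for the full control effect.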 In outline:
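qHTS format: compounds tested as titrations against IL-1beta/TNF-alpha-activated HepG2 lysate JNK3 with biotin-GST-cJun substrate and 10 uM ATP at room temperature. Loss of anti-phospho-cJun AlphaScreen signal indicates inhibition.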
Background: Alpha assays give light when donor and acceptor beads are brought close together.

Experiment [6] concerns the target 3',5'-cyclic-AMP phosphodiesterase 4B (Homo sapiens) (UniProt Q07343). Put plainly: qHTS Assay for Inhibitors of PDE-IV (AID 607; active = well fitted activation curve with a large enough effect in the main read-out, with a control signal flat, not every such curve was filed as active; note: % of control where 0% means no effect). A digest of the protocol:
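Cell-based read-out of cAMP via a modified cyclic nucleotide-gated channel and membrane potential dye (535/590 nm) in HEK293 cells expressing PDE4 endogenously. Compounds tested up to 22.9 uM final; 100 uM RO 20-1724 reference.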

Experiment [7] deals with Pyruvate kinase (Leishmania mexicana) (UniProt Q27686). Put plainly: qHTS Validation Assay for Inhibitors of Leishmania Mexicana Pyruvate Kinase (AID 945; active = well fitted curve in the direction sought with a large enough effect; an effect the other way counts as inactive or inconclusive;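 note: 0% = DMSO only neutral control wells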). In outline: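 Purified LmPYK (E451W mutant, 0.2 nM) was incubated 1 h at room temperature with 0.5 mM PEP and 0.1 mM ADP in 50 mM imidazole pH 7.2, 50 mM KCl, 7 mM MgCl2; ATP formed was read by PKLight luminescence, normalized to DMSO wells.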
In general terms: qHTS replaces the single test concentration by a dilution series.

Experiment [8] concerns the target Alpha-galactosidase A (Homo sapiens) (UniProt P06280). Put plainly: Counterscreen for Glucocerebrosidase Inhibitors: qHTS Assay for Human alpha-Galactosidase at pH 4.5 (AID 992; active = well fitted curve in the direction sought with a large enough effect; an effect the other way counts as inactive or inconclusive; note: 0% is about no effect). In outline: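 Quantitative HTS: compounds tested from 0.7 nM up to 77 uM against 2 nM enzyme with 80 uM 4-MU alpha-D-galactopyranoside. The 20 min room-temperature reaction is stopped with 1M NaOH/1M glycine, pH 10.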
In general terms: A counterscreen serves to expose hits that act by an unwanted route or on another target.

In experiment [9] the target is alpha-glucosidase (Oryza sativa, rice) (UniProt Q653V4). Put plainly: Counterscreen for Glucocerebrosidase Inhibitors: qHTS Assay for Rice alpha-Glucosidase at pH 5.0 (AID 997; active = well fitted curve in the direction sought with a large enough effect; an effect the other way counts as inactive or inconclusive;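 note: 0% = full activity with enzyme and -100% = basal without enzyme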). A digest of the protocol: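 Rice alpha-glucosidase (4 nM final) with 400 uM 4-methylumbelliferyl-alpha-D-glucopyranoside in citrate buffer pH 5.0, 20 min at room temperature, stopped at pH 10; fluorescence 365/440 nm, compounds 0.7 nM–77 uM, AC50 from Hill fits.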

A short description of experiment [10]: qHTS Assay for Lipid Storage Modulators (AID 1519; calls by dose curve). Particulars: Drosophila S3 cells, BODIPY lipid droplet/cell ratio, laser cytometry, cells loaded with oleic acid; for activity change, negative = inhibition: at 25.7 µM (top of the series). In outline: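 Cells seeded at 5,000 per well were treated with compounds over a concentration series and loaded with oleic acid (400 uM, as added). Lipid droplet fluorescence (488 nm excitation, 500-530 nm channel) was read by laser-scanning cytometry and normalized to 20 uM Triacsin C.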

The target in experiment [11] is Ubiquitin carboxyl-terminal hydrolase 1 (Homo sapiens) (UniProt O94782). Put plainly: Inhibitors of USP1/UAF1: Pilot qHTS (AID 504865; active = well fitted curve in the direction sought with a large enough effect; an effect the other way counts as inactive or inconclusive;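 note: rhodamine fluorescence freed from ubiquitin-rhodamine substrate followed over time; top concentration of the series differs between compounds; % is set by controls: 0 for no effect and ±100 for the full control effect; nearly all actives have a fitted effect of over 35% in size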). In outline:
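USP1/UAF1 complex at 1 nM preincubated 15 min at room temperature with compound, then Ub-Rho substrate added at 150 nM final. Fluorescence (480/540 nm) read kinetically in 50 mM HEPES pH 7.8, 0.5 mM EDTA, 1 mM TCEP, 0.1 mg/ml BSA, 0.01% Tween-20.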

In experiment [12] the target is ATP-dependent 6-phosphofructokinase (Trypanosoma brucei brucei) (UniProt O15648). Put plainly: qHTS Assay to Find Inhibitors of T. brucei phosphofructokinase: hit validation (AID 492961; active = well fitted curve in the direction sought with a large enough effect; an effect the other way counts as inactive or inconclusive). In outline: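 Compounds titrated; %activity normalized to 0x and 1x enzyme controls, curve-fitted. Readout: ADP-Glo luminescence after 45 min room-temperature reaction of 1.25 nM PFK, 0.1 mM ATP, 0.5 mM F6P, pH 8.0.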

Experiment [13] in a line: qHTS profiling for inhibitors of Plasmodium falciparum proliferation (AID 504749; active = well fitted curve in the direction sought with a large enough effect; an effect the other way counts as inactive or inconclusive;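 note: 0% = DMSO vehicle and full inhibition = artemisinin control; nearly all actives have a fitted effect of over 60% in size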). Particulars: P. falciparum in erythrocytes, SYBR Green DNA, 72 h, at 12.8 µM (top of the series). A digest of the protocol:
(§1)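 Readout was DNA-dye fluorescence from lysed cultures, ex 485/em 535 nm. Parasitized red cells had grown 72 h with compound; data scaled between 0.29 uM artemisinin and DMSO wells and corrected using vehicle-only plates.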

Another experiment has as its system AS120. The experiment is described as above. Particulars: P. falciparum in erythrocytes, SYBR Green DNA, 72 h; series mostly up to 28.7 µM. In outline:
as §1

For another experiment, the system named is CP238. The experiment is described as above. Particulars: P. falciparum in erythrocytes, SYBR Green DNA, 72 h; series mostly up to 12.8 µM. In outline: as §1
The test system of another experiment is CP265. The experiment is described as above. Particulars: P. falciparum in erythrocytes, SYBR Green DNA, 72 h; series mostly up to 12.8 µM. A digest of the protocol: as §1
The subject of another experiment is FAB9. The experiment is described as above. Particulars: P. falciparum in erythrocytes, SYBR Green DNA, 72 h; series mostly up to 12.8 µM. In outline:
as §1

[14] abbreviates: measured here: cell count channel max response.
Setting [15] is: measured here: lipid channel max response.

Sequence of Pyruvate kinase (Leishmania mexicana) (Q27686 2-499 E452W): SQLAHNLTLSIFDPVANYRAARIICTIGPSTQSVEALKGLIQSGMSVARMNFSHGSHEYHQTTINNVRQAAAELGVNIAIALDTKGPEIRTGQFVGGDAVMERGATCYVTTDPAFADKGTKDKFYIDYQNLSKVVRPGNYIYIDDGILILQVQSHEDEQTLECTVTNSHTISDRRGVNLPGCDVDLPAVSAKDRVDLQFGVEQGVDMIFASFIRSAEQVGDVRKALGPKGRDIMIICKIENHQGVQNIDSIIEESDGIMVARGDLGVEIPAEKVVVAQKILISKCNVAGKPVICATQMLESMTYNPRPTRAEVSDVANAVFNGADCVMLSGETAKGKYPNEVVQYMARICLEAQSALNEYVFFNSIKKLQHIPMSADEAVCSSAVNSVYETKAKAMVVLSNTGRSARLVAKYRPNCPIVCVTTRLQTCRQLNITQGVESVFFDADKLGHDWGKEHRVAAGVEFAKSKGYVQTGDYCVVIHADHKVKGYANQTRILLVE
Sequence of Ubiquitin carboxyl-terminal hydrolase 1 (Homo sapiens) (O94782 whole entry, looked up): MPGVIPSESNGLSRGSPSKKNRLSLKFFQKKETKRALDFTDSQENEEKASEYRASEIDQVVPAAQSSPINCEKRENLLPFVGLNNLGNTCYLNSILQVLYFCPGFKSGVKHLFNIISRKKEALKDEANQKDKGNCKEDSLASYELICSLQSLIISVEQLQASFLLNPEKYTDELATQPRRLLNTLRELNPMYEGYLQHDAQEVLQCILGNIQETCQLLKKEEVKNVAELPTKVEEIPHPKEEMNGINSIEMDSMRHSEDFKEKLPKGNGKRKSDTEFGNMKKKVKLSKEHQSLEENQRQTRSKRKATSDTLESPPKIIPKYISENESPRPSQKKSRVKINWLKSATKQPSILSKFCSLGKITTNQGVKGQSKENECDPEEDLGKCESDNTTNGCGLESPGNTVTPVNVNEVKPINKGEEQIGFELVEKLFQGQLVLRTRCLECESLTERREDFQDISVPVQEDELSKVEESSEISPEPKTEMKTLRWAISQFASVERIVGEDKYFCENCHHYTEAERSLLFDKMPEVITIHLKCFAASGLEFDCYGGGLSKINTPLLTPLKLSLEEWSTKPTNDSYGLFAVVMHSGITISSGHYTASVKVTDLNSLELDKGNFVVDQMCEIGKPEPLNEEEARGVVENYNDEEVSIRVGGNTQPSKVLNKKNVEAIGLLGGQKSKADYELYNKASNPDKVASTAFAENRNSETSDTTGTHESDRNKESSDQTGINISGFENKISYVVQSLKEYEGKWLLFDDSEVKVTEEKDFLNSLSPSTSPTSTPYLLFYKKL
Sequence of Alpha-galactosidase A (Homo sapiens) (P06280 whole entry, looked up): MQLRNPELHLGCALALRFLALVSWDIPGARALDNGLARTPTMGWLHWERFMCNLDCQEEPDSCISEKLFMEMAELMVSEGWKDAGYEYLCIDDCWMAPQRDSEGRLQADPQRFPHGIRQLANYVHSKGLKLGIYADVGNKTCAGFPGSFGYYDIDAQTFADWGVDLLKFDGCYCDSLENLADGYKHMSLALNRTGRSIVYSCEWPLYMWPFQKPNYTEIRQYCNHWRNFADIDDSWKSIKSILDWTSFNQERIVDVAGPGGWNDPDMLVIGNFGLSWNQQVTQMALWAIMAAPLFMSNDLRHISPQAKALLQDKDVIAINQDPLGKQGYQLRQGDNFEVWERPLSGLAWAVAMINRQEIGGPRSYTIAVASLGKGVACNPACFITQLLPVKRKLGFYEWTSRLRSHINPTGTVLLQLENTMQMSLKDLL
Sequence of Cytochrome P450 1A2 (Homo sapiens) (P05177 whole entry, looked up): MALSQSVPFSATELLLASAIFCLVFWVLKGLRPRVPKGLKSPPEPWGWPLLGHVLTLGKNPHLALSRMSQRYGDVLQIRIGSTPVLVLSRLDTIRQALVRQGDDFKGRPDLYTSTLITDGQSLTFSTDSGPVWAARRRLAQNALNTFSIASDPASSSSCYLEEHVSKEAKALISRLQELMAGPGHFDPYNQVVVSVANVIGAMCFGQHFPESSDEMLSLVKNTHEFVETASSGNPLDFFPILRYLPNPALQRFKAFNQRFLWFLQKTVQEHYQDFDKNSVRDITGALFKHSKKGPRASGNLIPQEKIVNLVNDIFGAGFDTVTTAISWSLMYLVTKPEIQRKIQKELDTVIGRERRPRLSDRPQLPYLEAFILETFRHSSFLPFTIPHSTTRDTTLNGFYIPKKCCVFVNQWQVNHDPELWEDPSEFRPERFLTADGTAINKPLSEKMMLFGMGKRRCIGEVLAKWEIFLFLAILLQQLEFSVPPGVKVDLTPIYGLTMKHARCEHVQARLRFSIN
Sequence of 3',5'-cyclic-AMP phosphodiesterase 4B (Homo sapiens) (Q07343 whole entry, looked up): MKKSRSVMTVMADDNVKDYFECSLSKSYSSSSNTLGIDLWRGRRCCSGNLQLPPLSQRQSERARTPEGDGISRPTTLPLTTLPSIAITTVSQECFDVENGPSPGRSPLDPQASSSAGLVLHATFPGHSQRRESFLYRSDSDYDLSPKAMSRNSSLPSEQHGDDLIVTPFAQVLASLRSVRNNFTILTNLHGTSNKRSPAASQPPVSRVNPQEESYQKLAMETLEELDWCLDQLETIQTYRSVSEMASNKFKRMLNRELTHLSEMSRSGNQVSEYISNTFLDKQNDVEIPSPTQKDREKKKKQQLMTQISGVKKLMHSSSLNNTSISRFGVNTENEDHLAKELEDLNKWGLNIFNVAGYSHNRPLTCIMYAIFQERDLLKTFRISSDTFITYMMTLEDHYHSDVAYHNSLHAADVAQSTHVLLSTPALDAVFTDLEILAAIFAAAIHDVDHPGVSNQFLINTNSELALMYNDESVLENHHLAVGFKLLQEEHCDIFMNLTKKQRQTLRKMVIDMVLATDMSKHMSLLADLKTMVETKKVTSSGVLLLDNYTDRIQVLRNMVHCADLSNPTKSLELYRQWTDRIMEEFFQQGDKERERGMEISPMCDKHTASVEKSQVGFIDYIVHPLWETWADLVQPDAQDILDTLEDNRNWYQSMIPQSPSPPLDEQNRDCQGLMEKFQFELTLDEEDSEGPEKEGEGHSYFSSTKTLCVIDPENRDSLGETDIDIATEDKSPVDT
Sequence of ATP-dependent 6-phosphofructokinase (Trypanosoma brucei brucei) (O15648 whole entry, looked up): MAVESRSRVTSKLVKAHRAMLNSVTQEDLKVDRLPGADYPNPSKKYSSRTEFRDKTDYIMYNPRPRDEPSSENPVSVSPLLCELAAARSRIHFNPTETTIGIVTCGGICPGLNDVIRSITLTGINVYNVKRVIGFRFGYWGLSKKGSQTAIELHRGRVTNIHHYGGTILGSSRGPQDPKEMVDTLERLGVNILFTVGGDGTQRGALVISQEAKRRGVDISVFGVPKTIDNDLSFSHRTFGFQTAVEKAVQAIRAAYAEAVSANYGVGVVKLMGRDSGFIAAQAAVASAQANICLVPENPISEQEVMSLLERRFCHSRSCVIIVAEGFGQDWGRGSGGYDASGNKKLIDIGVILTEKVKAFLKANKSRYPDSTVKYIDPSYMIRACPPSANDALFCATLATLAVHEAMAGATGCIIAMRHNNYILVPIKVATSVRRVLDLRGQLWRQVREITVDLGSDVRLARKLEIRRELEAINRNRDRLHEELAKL

As for `C=CCc1ccccc1OC[C@H](O)CNC(C)C`, the activity change, negative = inhibition in experiment [1] (at 17.2 µM (top of the series)) is 12.5% (inactive); in experiment [1] (at 38 µM (top of the series)), 11.9% (inactive); in experiment [3] (at 17.2 µM (top of the series)), -2.1% (inactive); in experiment [3] (at 38 µM (top of the series)), -5.09% (inactive); in experiment [10], 0.0029% (inactive). The Potency in experiment [2] was 7.94 µM (active) and 3.16 µM (active). Moreover, the activity, negative = inhibition in experiment [4] (at 7.69 µM (top of the series) unless noted) is 5.89% [at 17.2 µM] (inactive). Besides, the Potency entry in experiment [5], in experiment [6] and in experiment [11] was “inactive” throughout. For the same compound, the compound was classed as inactive in experiment [7], in experiment [8] and in experiment [9]. In addition, the max response in [10] (setting [14]) is -4%; in experiment [10] (setting [15]) it was -3.45%.

Regarding `CN1C(=O)CC[C@@H]1c1cccnc1`, the activity change, negative = inhibition in [1] (at 17.2 µM (top of the series)) is 10.4% (inactive); in [1] (at 38 µM (top of the series)), -5.74% (inactive); in [3] (at 17.2 µM (top of the series)) it was 1.15% (inactive); in experiment [3] (at 38 µM (top of the series)) it was 1.74% (inactive); in experiment [10], 0.0072% (inactive). Besides, the Potency entry in [2], in [5], in experiment [6] and in experiment [11] was “inactive” each time. Besides, the results for the activity, negative = inhibition in [4] (at 17.2 µM (top of the series)) and in experiment [4] (at 38 µM (top of the series)) were -1.06% (inactive) and 17.2% (inactive), respectively. Besides, the compound was classed as inactive in [7], in experiment [8] and in experiment [9]. For the same compound, the max response in experiment [10] (setting [14]) amounted to 5.39%; in [10] (setting [15]), 2.29%.

Take `Cc1cccc(C)c1OC[C@H](C)N`: the activity change, negative = inhibition in experiment [1] (at 17.2 µM (top of the series)) is 5.64% (inactive); in experiment [1] (at 38 µM (top of the series)) it was 1.06% (inactive); in experiment [3] (at 17.2 µM (top of the series)), 1.67% (inactive); in [3] (at 38 µM (top of the series)), 15.4% (inactive); in [10], -0.862% (inactive). The Potency in experiment [2] was 2.51 µM (active) and 398 nM (active). The activity, negative = inhibition in experiment [4] (at 17.2 µM (top of the series)) was 3.2% (inactive); in [4] (at 38 µM (top of the series)), -14.2% (inactive). The Potency result in experiment [5], in [6] and in experiment [11] was “inactive” in each case. Moreover, the call in experiment [7], in [8] and in [9] was inactive. The figures for the max response in experiment [10] (setting [14]) and in experiment [10] (setting [15]) were -4.34% and -6.28%, respectively.

For `O=C(c1ccccc1)c1ccc2n1CC[C@H]2C(=O)O`, the activity change, negative = inhibition was -5.93% (inactive) in experiment [1] (at 17.2 µM (top of the series)); -1.3% (inactive) in experiment [1] (at 38 µM (top of the series)); -13.5% (inactive) in [3] (at 17.2 µM (top of the series)); -0.138% (inactive) in experiment [3] (at 38 µM (top of the series)); 1.19% (inactive) in [10]. Besides, the Potency in [2] was 15.8 µM (active). The activity, negative = inhibition in [4] (at 17.2 µM (top of the series)) was 0.0746% (inactive); in experiment [4] (at 38 µM (top of the series)), 5.51% (inactive); in experiment [13] (parasite line A) it was 1.36% (inactive); in [13] (parasite line B), 2.01% (inactive). In addition, the Potency result (in [5]; in experiment [6]; in [11]; in the experiment with AS120; in the experiment on CP238; with CP265) was “inactive” throughout. The Potency entry with FAB9 is “inactive”. The compound was classed as inactive in [7], in [8], in [9] and in [12]. In addition, the values for the max response in experiment [10] (setting [14]) and in experiment [10] (setting [15]) were -5.21% and -1.68%, respectively.
